Where a structure was tested more than once in an assay, its records may differ in their call. Active and inactive are the calls of the source. How the source made its calls: active means hit-call score of the fitted dose curve at least 0.9, where 1 is the maximum; inactive means score below 0.9.
Assay: ATG_CMV_CIS: Attagene CIS-FACTORIAL HepG2 Assay for human CMV (Internal Marker) (AID 2282928);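 further: endpoint acts as a background internal control marker rather than a target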
Conditions: HepG2 CMV promoter reporter, transcription factor profiling; actives raise or lower the signal
Experimental: ATG_CIS is a cell-based, multiplexed-readout assay that uses HepG2, a human liver cell line, with measurements taken at 24 hours after chemical dosing in a 24-well plate.ATG_CMV_CIS is one of 52 assay component(s) measured or calculated from the ATG_CIS assay. It is designed to make measurements of mRNA induction, a form of inducible reporter, as detected with fluorescence intensity signals by Reverse transcription polymerase chain reaction (RT-PCR) and Capillary electrophoresis technology.Data from the assay component ATG_CMV_CIS was analyzed into 1 assay endpoint. This assay endpoint, ATG_CMV_CIS, was analyzed with bidirectional fitting relative to DMSO as the negative control and baseline of activity. Using a type of inducible reporter, measures of mRNA for gain or loss-of-signal activity can be used to understand the background control at the transcription factor-level as they relate to the gene . Furthermore, this assay endpoint can be referred to as a secondary readout, because this assay has produced multiple assay endpoints where this one serves a background control function. To generalize the intended target to other relatable targets, this assay endpoint is annotated to the background measurement intended target family, where the subfamily is internal marker.
Human liver HepG2 cells are transiently transfected with multiple reporter transcription units (MRTUs) in 6-well plates using FuGene 6 reagent (Roche; 3 ml FuGene/1 mg DNA). The MRTU constructs are regulated by a cis-regulating element (promoter). […] A major difference between the CIS and TRANS system is that in CIS activities of endogenous TFs are measured, whereas the TRANS assay evaluates changes in activities of exogenous, chimeric NR-Gal4 proteins. […] At the end of 24 hour incubation, total RNA was isolated using TriZol reagent (Invitrogen). The isolated RNA is then reverse-transcribed using oligo(dT) primer and Mo-MLV reverse transcriptase (Invitrogen) with DNAse I (Ambion) treatment for 30 min. The one-tenth of the produced cDNA was amplified by PCR using Taq DNA polymerase (Invitrogen) and two reporter sequence-specific primers. The PCR products were fluorescently labeled by primer extension with 6-arboxyfluorescein (6-FAM) 5'-labeled reporter sequence-specific primer (2 min at 95 C, 20 s at 68 C and 10 min at 72 C) and these products were digested with 5U of HpaI (New England Biolabs) for 2h at 37 C. The fragments were purified using Qiaquick PCR columns (Qiagen), analyzed on an ABI 3130xL genetic analyzer (Applied Biosystems) with peak positions identified by using a set of X-rhodamine (ROX)-labeled MapMarker1000 molecular weight standards (BioVentures). The raw capillary electrophoresis data was processed using Attagraph software (Attagene).

| SMILES | outcome | AC50 |
| --- | --- | --- |
| NC(=O)c1ccc(N)nc1 | inactive | – |
| CCOC(=O)CC(=O)CCl | – | 65.7 µM (active) |
| CCC[N+](CCC)(CCC)CCC | inactive | – |
| CCOP(=S)(OCC)SCSc1cc(Cl)ccc1Cl | inactive | – |
| BrCC(Br)c1ccccc1 (stereo not given) | inactive | – |
| [F][Sn]([c]1ccccc1)([c]1ccccc1)[c]1ccccc1 | – | 0.334 µM (active) |
| CCC(C)(C#N)N=NC(C)(C#N)CC (stereo not given) | inactive | – |
| Clc1cccc(Cl)c1Cl | inactive | – |
| OC(Cc1ccccc1Cl)(Cn1cncn1)C1(Cl)CC1 (stereo not given) | inactive | – |
| CCOc1cc(C=O)ccc1O | inactive | – |
| N#CCC#N | inactive | – |
| C=CCCl | inactive | – |
| CCCCCCCCCCBr | – | 163 µM (active) |
| Brc1ccc(Br)cc1 | inactive | – |
| CCOC(=O)C(SP(=S)(OC)OC)c1ccccc1 (stereo not given) | inactive | – |
| CC(C)(C)c1ccc(CCOc2ncnc3ccccc23)cc1 | inactive | – |
| Clc1ccc(C(Cl)(Cl)Cl)cn1 | inactive | – |
| O=c1oc2ccccc2c(O)c1C(CC(O)c1ccc(-c2ccc(Br)cc2)cc1)c1ccccc1 (stereo not given) | inactive | – |
| CCNc1nc(NCC)nc(SC)n1 | inactive | – |
| CCC[CH2][Sn]([Cl])([Cl])[CH2]CCC | – | 0.721 µM (active) |

| SMILES | outcome | AC50 |
| --- | --- | --- |
| ClCc1ccccc1CCl | – | 56 µM (active) |
| CCCCCCCCCCCCOS(=O)(=O)O | inactive | – |
| O=S1(=O)OC(c2cc(Br)c(O)c(Br)c2)(c2cc(Br)c(O)c(Br)c2)c2ccccc21 | inactive | – |
| Nc1ccc(N)cc1 | inactive | 24.3 µM (active) |
| C=CCOC(N)=O | inactive | – |
| O=C(Cc1ccccc1)OCCc1ccccc1 | inactive | – |
| CCCCCCCCCCCCBr | inactive | – |
| CC1(C)COP(Oc2ccccc2)OC1 | inactive | – |
| OC[C@@H](O)[C@H]1O[C@@H]2O[C@H](C(Cl)(Cl)Cl)O[C@@H]2[C@H]1O | inactive | – |
| CCOC(=O)c1ccccc1S(=O)(=O)NC(=O)Nc1nc(Cl)cc(OC)n1 | inactive | – |
| C=C(C)C(=O)OCCCCOC(=O)C(=C)C | inactive | – |
| O=C1C=CC(=O)c2ccccc21 | inactive | – |
| COCCl | inactive | – |
| NC(=O)CCl | inactive | – |
| C=CCN=C=S | inactive | – |
| N#CS | inactive | – |
| Cc1cccc(C)c1NC(=O)CN1CCCC1=O | inactive | – |
| CC(C)=CC1C(C(=O)OCc2cccc(Oc3ccccc3)c2)C1(C)C (stereo not given) | inactive | – |
| CN(N=O)c1ccc([N+](=O)[O-])cc1 | inactive | – |

Source: PubChem BioAssay (EPA / NIEHS)
